# The whole screen tested about 310,000 compounds, of which about 14,000 (4.5%) showed an effect of 50% or more. Effects have a minus sign here. The list comes from a sample in which strong results are over-represented; it also holds similar structures and randomly drawn compounds.
# Molecular target: human ether-à-go-go-related gene (hERG) potassium channel (human, UniProt Q12809)
# Test: primary screen, population patch clamp on CHO cells stably expressing hERG; higher = less effect of the substance
# 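Note: peak tail current of the secondary pulse compared with the same well before compound.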
# Chain of human ether-à-go-go-related gene (hERG) potassium channel (Q12809 whole entry, looked up): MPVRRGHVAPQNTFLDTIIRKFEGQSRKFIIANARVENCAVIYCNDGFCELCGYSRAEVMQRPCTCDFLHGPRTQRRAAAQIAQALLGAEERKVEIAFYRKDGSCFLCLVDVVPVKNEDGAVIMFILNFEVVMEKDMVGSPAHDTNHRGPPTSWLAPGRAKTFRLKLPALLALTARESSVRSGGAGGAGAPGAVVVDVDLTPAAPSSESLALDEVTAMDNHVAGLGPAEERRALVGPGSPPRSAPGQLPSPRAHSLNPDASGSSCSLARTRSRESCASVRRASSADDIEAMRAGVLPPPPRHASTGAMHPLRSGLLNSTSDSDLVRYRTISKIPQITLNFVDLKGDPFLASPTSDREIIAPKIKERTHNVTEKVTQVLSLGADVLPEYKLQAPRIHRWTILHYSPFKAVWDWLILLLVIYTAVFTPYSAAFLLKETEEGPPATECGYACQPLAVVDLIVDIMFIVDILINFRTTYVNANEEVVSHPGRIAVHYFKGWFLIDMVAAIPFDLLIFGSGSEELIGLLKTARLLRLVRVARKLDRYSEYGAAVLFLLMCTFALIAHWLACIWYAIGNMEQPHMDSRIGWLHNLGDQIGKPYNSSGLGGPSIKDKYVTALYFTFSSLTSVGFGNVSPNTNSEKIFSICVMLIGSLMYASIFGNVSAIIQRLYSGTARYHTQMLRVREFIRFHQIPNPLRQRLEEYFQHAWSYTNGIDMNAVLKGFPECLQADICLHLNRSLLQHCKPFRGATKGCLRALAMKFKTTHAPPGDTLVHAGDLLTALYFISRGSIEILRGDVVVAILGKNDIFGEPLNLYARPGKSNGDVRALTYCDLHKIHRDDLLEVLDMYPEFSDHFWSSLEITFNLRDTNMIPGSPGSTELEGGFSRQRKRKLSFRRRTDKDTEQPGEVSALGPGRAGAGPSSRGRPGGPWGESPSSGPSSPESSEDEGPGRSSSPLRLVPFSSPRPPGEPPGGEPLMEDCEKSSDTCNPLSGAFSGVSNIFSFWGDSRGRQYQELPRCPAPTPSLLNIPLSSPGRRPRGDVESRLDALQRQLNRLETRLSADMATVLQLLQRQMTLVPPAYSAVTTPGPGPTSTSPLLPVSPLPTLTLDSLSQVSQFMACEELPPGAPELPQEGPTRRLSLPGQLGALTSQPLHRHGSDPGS
row,SMILES,"hERG current change (%, negative = inhibition) at 10uM [%]"
1,O=C(CSc1nc2ccccc2nc1SCC(=O)N1CCOCC1)N1CCOCC1,-5.85
2,COc1ccc(N=C2SC(C(=O)O)CC(=O)N2C)cc1 (stereo not drawn),1.4
3,CC(C)(C)OC(=O)N1CCC[C@H]1c1nnc(SCc2ccccc2Cl)o1,-5.07
4,Cc1cc(C(=O)N2CCCC(N3CCN(c4cccc(C(F)(F)F)c4)CC3)C2)c(C)o1 (stereo not drawn),-23.2
5,O=C(Nc1ccccc1)Nc1ccc2c(c1)CCC2,29.8
6,COc1ccc(CN2CCC(Oc3ccc(C(=O)NCc4ccccn4)cc3)CC2)c(F)c1,-12.6
7,CC(NC(=O)C1CC1)C(c1cccs1)N1CCN(c2ccccc2)CC1 (stereo not drawn),-0.284
8,O=C(CN1CCN(S(=O)(=O)c2ccccc2)CC1)Nc1ccc2c(c1)OCO2,-44.1
9,Cc1ccc(C2=NCCn3c2c2ccc([N+](=O)[O-])cc2[n+]3[O-])cc1,-7.51
10,Cc1ccc(N2C(=O)C(CC(=O)Nc3cccc(F)c3)N(C3CC3)C2=O)cc1 (stereo not drawn),-7.13
11,CCCCCCc1ccc(N2C[C@H](Cc3ccccc3)[C@@H](CC(=O)NCc3ccc(OC)cc3)C2=O)cc1,-4.42
12,Cc1csc(NC(=O)c2sc3nc(-c4cccs4)ccc3c2N)n1,5.65
13,COc1ccc(OC)c(CN2CCN(C(=O)c3ccco3)CC2)c1.O=C(O)C(=O)O,0.201
14,Cc1nc2c(cc1C(=O)N/N=C/c1ccc([N+](=O)[O-])cc1)c(=O)n(C)c(=O)n2C,-12
15,CCOc1ccccc1OCCC(=O)OCC(=O)c1ccc[nH]1,-16.2
16,O=C(NCc1ccccn1)C1(C(F)(F)F)C/C(=C\CCO)CCCO1 (stereo not drawn),6.37
17,O=C(OC1Cn2c(=O)ccc(=O)n2C1)c1ccc([N+](=O)[O-])cc1,-12.8
18,O=C(CSCc1ccc([N+](=O)[O-])cc1)NC1CC1,-29.7
19,O=C(CCNC(=O)Cn1ccc2ccccc2c1=O)NCCN1CCN(c2ccccc2F)CC1,6.8
20,Cc1cc(N2CCN(C)CC2)nc2ccc(NC(=S)NC3CC3)cc12,3.2
21,CCN(CCNC(=O)CN1CCN(Cc2ccc(Cl)cc2)C1=O)c1ccccc1,-52
22,CNc1c([N+](=O)[O-])cnn1-c1cccc(Cl)n1,14.4
23,C=CCCCCc1nc2ccccc2c(=O)n1N,6.28

row,SMILES,"hERG current change (%, negative = inhibition) at 10uM [%]"
1,CCCCNS(=O)(=O)c1ccc2nc(-c3cccnc3)cc(C(=O)NC(C)C)c2c1,16.7
2,O=S(=O)(Cc1ccccc1)Nc1ccc(F)cc1,7.05
3,CCOc1ccc(-n2c(C)cc(/C=C3/C(=N)N4C(=NC3=O)SN=C4S(C)(=O)=O)c2C)cc1,-53.4
4,COc1cc2cccc(OC)c(=O)c2c(O)c1OC,-1.84
5,CCC(Sc1nnc(C)c(=O)[nH]1)C(=O)Nc1cccc2ccccc12 (stereo not drawn),10
6,Cc1cc(C)nc(N/C(=N\S(=O)(=O)Cc2ccccc2)Nc2cccc(Cl)c2C)n1,-3.72
7,CN(C)S(=O)(=O)N1CCC(CO)(CCc2ccccc2)CC1,-8.86
8,COc1ccc(-n2cc(-c3ccccc3)[n+]3c2CCCCC3)cc1.[Br-],-19.3
9,Cc1cc(OCC(O)CN2C(C)CCCC2C)ccc1C(C)C (stereo not drawn),-32.4
10,COc1ccc(CCn2c(=N)c(C(=O)NCCN3CCOCC3)cc3c(=O)n4ccccc4nc32)cc1OC,-32.5
11,CC(=O)Nc1ccc(S(=O)(=O)NCCC(=O)OCc2ccc([N+](=O)[O-])cc2)cc1,-57.4
12,Cc1ccc(S(=O)(=O)N2CCOC2CNC(=O)C(=O)NCCc2ccccc2)cc1 (stereo not drawn),-25.6
13,O=C1C=C(c2ccc(-c3ccccc3)cc2)C[C@@H](c2ccc3c(c2)OCO3)C1,7.88
14,COc1cc(C)c(NC(=S)Nc2cccc(Cl)c2)cc1OC,6.72
15,Nc1nc(Cn2nnc(-c3ccccc3Cl)n2)nc(N2CCOCC2)n1,-54.4
16,FC(F)(F)Oc1ccc(NC2=NCCCS2)cc1,-24.4
17,O=C(NNC(=O)c1cc(Cl)ccc1O)c1ccc(NS(=O)(=O)c2cccs2)cc1,-20.7
18,Cc1cccn2c(=O)c3cc(C#N)c(=NC(=O)c4ccccc4)n(Cc4ccco4)c3nc12,-40.3
19,Cl.O=C(CN1CCC(NC(=O)c2ccccc2F)CC1)Nc1ccc2c(c1)OCCO2,6.04
20,Cc1cccn2c(=O)c3cc(C(=O)NCCCn4ccnc4)n(C)c3nc12,-11
21,COc1ccnc(Oc2ccccc2)c1C(N)=O,20.2
22,Cc1nc(N2CCN(c3ccccn3)CC2)c2c(C)c(C(=O)Nc3ccc(F)cc3Cl)sc2n1,-41.6
23,CC(=O)Nc1ccc(CN2CCc3c([nH]c4ccccc34)C2c2ccccn2)cc1 (stereo not drawn),-38.5

row,SMILES,"hERG current change (%, negative = inhibition) at 10uM [%]"
1,Cc1cc(C)c(NC(=S)N(CCc2ccncc2)C(C)C)c(C)c1,-8.82
2,Cc1onc(-c2c(F)cccc2Cl)c1C(=O)OCC(=O)NCc1ccco1,5.77
3,O=C(Nc1cccnc1)c1cc(-c2ccc(F)cc2)on1,10.9
4,CCCCCCc1cc2cc(C(N)=O)c(=N)oc2cc1O,-59.8
5,CCOC(=O)CNC(=O)CSc1ccc(-c2nc3ccccc3[nH]2)cn1,-6.35
6,CC(C)CCN1CCN(Cc2ccc(C(F)(F)F)cc2)CC1CCO (stereo not drawn),-58.1
7,Cn1c(=O)c2c(nc(CN3CCN(C(=O)c4ccco4)CC3)n2CCCO)n(C)c1=O,-27.6
8,COc1cc(CSc2nnnn2-c2ccc(C)cc2)cc(OC)c1OC,8.81
9,CC(=O)C1=C(O)C(=O)N(Cc2cccnc2)C1c1ccc(C(C)C)cc1 (stereo not drawn),17.1
10,CCOc1ncccc1C(=O)NCCCSc1ccccc1,-35.9
11,COc1ccc([C@H]2CC(=O)C=C(c3ccc(Cl)cc3C)C2)cc1,4.03
12,CCOC(=O)C(C)Sc1nc2ccccc2c(=O)n1CC (stereo not drawn),-22.4
13,C=CCn1c(SCc2ccc(C#N)cc2)nnc1-c1ccccc1,-57.8
14,Cl.OC(c1cc(C(F)(F)F)nc2c(C(F)(F)F)cccc12)C1CCCCN1 (stereo not drawn),-12.4
15,CCOC(=O)C1CCN(C(=O)CCc2c(C)nc3c(-c4ccc(F)cc4)c(C)nn3c2C)CC1,-71.1
16,CC(C)CCN1CCN(Cc2ccc(C#CCCO)cc2)CC1CCO (stereo not drawn),-6.37
17,Fc1cccc(Cl)c1CSc1ccc(-c2cccnc2)nn1,-68.9
18,O=C(N/N=C/c1cccs1)c1cncc(Br)c1,-10.1
19,O=C(c1ccc(F)cc1)N1CCN(C2=NS(=O)(=O)c3ccccc32)CC1,-15.8
20,O=C(NCCCNc1ccnc2cc(Cl)ccc12)c1ccccc1F,-72.4
21,CCN(CC)S(=O)(=O)c1ccc(Cl)c(C(=O)Nc2cccnc2)c1,-55.8
22,C[C@@H](C(=O)NCc1ccccc1)[C@H]1C[C@]1(C)[C@H](NC(=O)OCc1ccccc1)c1ccccc1,-21.3
23,O=C(NNC(=O)c1cnccc1C(F)(F)F)c1ccc(Cl)cc1,11.1

row,SMILES,"hERG current change (%, negative = inhibition) at 10uM [%]"
1,COC(=O)c1sc(SC)c2c1CC(C)(C)C/C2=N/O,10.6
2,O=C(Nc1ccc(-c2cn3ccccc3n2)cc1)c1ccco1,-11.4
3,Cl.c1coc(CNc2nc(N3CCCCC3)nc3ccccc23)c1,-77.5
4,N#CC1(NC(=O)COC(=O)c2cc([N+](=O)[O-])ccc2N2CCCC2)CCCCC1,-29.8
5,O=C(c1ccco1)N1CCN(C(c2coc3ccc(Cl)cc3c2=O)c2nnnn2C2CCCC2)CC1 (stereo not drawn),-55.6
6,CN(CCc1ccccc1)C1CCCN(S(=O)(=O)N(C)C)C1 (stereo not drawn),-15.7
7,CCCN(CCC)C(=O)/C=C/c1cccc([N+](=O)[O-])c1,-34.5
8,COC(=O)c1ccc(NC(=O)c2ccc3nc(C)sc3c2)cc1,15.8
9,COc1ccc(-c2cc(C)no2)cc1S(=O)(=O)NCCCN1CCN(c2ccccc2)CC1,-68
10,CCn1c(-c2csc(C(C)C)c2)n[nH]c1=S,37.1
11,COc1cc(Cl)c(CN2CCC(CO)(CCOc3ccccc3)CC2)cc1OC,-80.7
12,C[C@H](NC(=O)c1cc2c([nH]c3ccccc32)c(-c2ccccc2)n1)C(=O)O,11.8
13,CC(C)(C)[C@H]1CCC(=O)N([C@H](CSc2ccc(Br)cc2)Cc2ccccc2)CC1,4.84
14,Cc1cc(C(=O)CS(=O)(=O)c2ccc(Cl)cc2)cc(C)c1O,16.6
15,CCCNC(=O)C/C(C)=N/NC(=O)COc1ccc(C)cc1Br,-20.9
16,Cn1cc(CN2CCC(Oc3ccc(C(=O)N4CCCC4)cc3)CC2)cn1,9.86
17,COc1ccccc1CC(NC(C)=O)C(=O)NC1CCN(C(=O)Nc2ccc(F)cc2)CC1 (stereo not drawn),-1.82
18,Oc1ccccc1N=N/C(=N/Nc1ccccc1O)c1ccccc1,8.83
19,CCN(CC)C(=S)NC(=O)Cc1ccccc1,16.1
20,CN1CCN(C(=O)/C(=C/c2cccs2)NC(=O)c2ccco2)CC1,-70.5
21,CC1CCC(N(C)C2CCN(C)CC2)CC1 (stereo not drawn),11.3
